Compound activity as filed in PubChem.
In the library only some 7.8% were active in any assay of this set; here they are far more common.
Vaccinia Venus – vaccinia inhibition (Venus reporter) | hit rate 0.46% among 330,000 | AID 720580 | Potency, µM (highest dose often 36.5 µM), for the others: at the top dose activity change, negative = inhibition, most hits filed as inhibitors | Vaccinia virus Venus reporter expression, fluorescence; calls by dose curve; tested in A549 cells; also: potency is read from the fitted curve at half-maximal effect; nearly all actives have a fitted effect of over 30% in size
Vaccinia mCherry – inhibitors of vaccinia virus infection (mCherry reporter signal) | Vaccinia virus mCherry reporter infection, fluorescence | Potency, µM (titrated, usually from 36.5 µM), without a hit: at the highest dose activity change, negative = inhibition, most hits filed as inhibitors | hit rate 0.63% among 310,000 | AID 720579; calls by dose curve; tested in A549 cells; also: potency is read from the fitted curve at half-maximal effect; nearly all actives have a fitted effect of over 35% in size
HCMV inh – human cytomegalovirus inhibition. activity change, negative = inhibition, % at 57.5 µM. HFF cells, HCMV-luciferase reporter, 72 h; stronger effect = lower value. hit rate 4.5% among 410,000; in the data active = activity change below about -60%; inconclusive = no clear call, values can overlap the other calls; inactive = above about -39%
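HFF cells seeded 16 h at 37C, treated with compounds, infected with luciferase-reporter HCMV at MOI 1 PFU/cell; luciferase read at 72 h post infection, normalized to buffer-only and Salinomycin controls.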
Lassa entry inh – inhibitors of Lassa virus binding or cell entry. Lassa virus pseudotype entry inhibition, cell reporter. Potency, µM (titrated, usually from 37.9 µM), for the others: at the highest dose activity change, negative = inhibition, most hits filed as inhibitors. hit rate 1.2% among 300,000; calls by dose curve; tested in HEK293 cells; also: potency is read from the fitted curve at half-maximal effect; nearly all actives have a fitted effect of over 50% in size
MARV entry inh – inhibitors of Marburg virus binding or cell entry | Marburg virus pseudotyped entry inhibition, cell reporter | hit rate 1.8% among 300,000 | Potency, µM (series often up to 37.8 µM), for the others: at the highest dose activity change, negative = inhibition, hits mostly inhibitors; calls by dose curve; tested in HEK293 cells; also: potency is read from the fitted curve at half-maximal effect
HCV inhibitor – blocks hepatitis C virus; Potency, µM (top dose mostly 41.8 µM), without a hit: at the highest dose activity change, negative = inhibition, usual class: inhibitors; hit rate 3.4% among 340,000; AID 651820; Huh7.5.1 HCVcc-Cre infection, luciferase reporter, 44 h; active = well fitted inhibition curve with a large enough effect; inconclusive = small, poorly fitted or top-dose-only effect, or another doubt; inactive = no such curve, though single readings can be large or run the other way; also: potency is read from the fitted curve at half-maximal effect
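Cells (1,000/well) were plated 4 h before compound, then infected with HCVcc-Cre virus (~0.5 moi). After 44 h further culture, infection was read as luciferase luminescence following a 15 min substrate incubation at room temperature.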
Numbers without * were called inactive; i = inactive; ? = inconclusive; · = not tested or not shown; ! = repeats disagree; [ ] = dose if it differs, or a comment. % is scaled to controls: 0 for no effect and ±100 for the full control effect.

SMILES	Vaccinia Venus	Vaccinia mCherry	HCMV inh	Lassa entry inh	MARV entry inh	HCV inhibitor
COc1cc(Cl)c(CN2CCOc3ccc(CN4CCCCC4CO)cc3C2)cc1OC (centres undefined)	-6%	-12%	·	·	·	·
Cc1onc(-c2ccccc2Cl)c1C(=O)Oc1ccc(Cl)cc1Cl	-12%	-13%	?	-5%[46.1 µM]	·	·
Cc1c(Cl)cccc1NC(=O)C(C)n1c(=O)cc(C)c2c(C)nn(-c3ccccc3)c21 (centres undefined)	7%	-10%	-2	-11%[46.1 µM]	·	·
CC1Sc2ccc(C(=O)NCc3cccc(C(F)(F)F)c3)cc2NC1=O (centres undefined)	·	·	0	·	·	22µM*
COc1ccccc1Cc1nc2ccccc2nc1SCC(=O)Nc1c(C)cccc1C	-4%	-8%	4	21%[46.1 µM]	·	·
Cc1cc(=O)oc2cc(CN3C(=O)C(=O)c4cc(F)ccc43)ccc12	·	·	-39	·	·	·
Cc1cc([N+](=O)[O-])nn1CC(=O)Nc1ccc(Cl)cn1	-3%	-26%	-60*	-6%[46.1 µM]	-1%[46.1 µM]	6%
Cc1ccc(C(=O)Nc2ccccc2SCC2CSc3nc4ccccc4c(=O)n32)cc1 (centres undefined)	-11%	·	-85*	7.1µM*	3.2µM*	-9%
CC(=O)N1CN(C2CCCC2)Cc2c1sc1c2CCCC1	·	·	14	0%	-22%	-14%
Cc1cc(C)cc(-n2c(SCC(=O)N3CCCCCC3)nc3c([nH]c4ccccc43)c2=O)c1	-5%	-7%	-5	-10%[46.1 µM]	·	·
O=C(N/N=C/c1c[nH]c2ccccc12)c1ccccc1	·	·	33	·	·	11%
CCN1CCCC1CNC(=O)c1csc2c1CCCC2 (centres undefined)	?	i	53	-14%	23µM*	?
COc1ccc(CN2C[C@H]3CCCN3c3cc(Br)ccc3S2(=O)=O)cc1	-25%	?	·	·	·	?
COc1c(C)cc(C(=O)C2CCCN(Cc3c(C)n(C)n(-c4ccccc4)c3=O)C2)cc1C (centres undefined)	-3%	-10%	-71*	-6%	?	1%
COc1ccc(-n2ncc3c(N4CCN(Cc5ccccc5)CC4)ncnc32)cc1	?	?	-95*	?	?	?
O=c1[nH]c2ccc(NCc3ccc(-c4ccc(Br)cc4)o3)cc2[nH]1	-9%	-7%	6	-3%[46.1 µM]	7%[46.1 µM]	·
Cc1cc2c(cc1C)CSC(c1ccc3ccccc3c1O)SC2	·	·	15	?	3.7µM*	-14%
COc1ccccc1NS(=O)(=O)c1ccc2oc(SCc3ccc(F)cc3)nc2c1	-19%	-25%	-37	?	?	35µM*
C[C@H]1CN([C@@H](C)CO)C(=O)Cc2cc(NC(=O)CCC(F)(F)F)ccc2O[C@H]1CN(C)S(=O)(=O)c1ccc(F)cc1	?	-8%	-100*	·	·	-17%
O=c1c2ccccc2nc(N/N=C/c2c(O)ccc3ccccc23)n1O	?	·	-101*	0.63µM*	0.79µM*	0.89µM*
NNC(=O)c1sc(-c2ccccc2)cc1N	-21%	-27%	54	·	9%[46.1 µM]	24%
COCCCNC(=O)c1cc2cc(S(=O)(=O)N3CCCCC3)ccc2n1C	-18%	-21%	-35	-16%[46.1 µM]	·	·
CCc1cc2c(NCc3ccccc3)nc(C)nc2s1	·	·	-84*	·	·	7.9µM*
CCc1ccc(NC(=O)C2=CC(c3ccc(OC)c(OC)c3)=NS(=O)(=O)N2C)cc1	-21%	-6%	?	·	·	5.6µM*
CC(C)OCCCNC(=O)c1ccc(CSc2nc3cccnc3n2Cc2ccccc2)cc1	-22%	-29%	-98*	2%[46.1 µM]	·	·
